The list is not random: actives were taken first. Their share in the collection is about 8.3%.
MARV entry inh: blocks Marburg virus binding to or entry into cells; Marburg virus pseudotyped entry inhibition, cell reporter; actives 1.8% (n = 300,000); Potency, µM (titrated, usually from 37.8 µM), without a hit: top-dose activity change, negative = inhibition, usual class: inhibitors; calls by dose curve; tested in HEK293 cells; further: potency means the concentration at half of the fitted maximal effect
HCV inhibitor: inhibitors of hepatitis C virus infection; actives 3.4% (n = 340,000); Potency, µM (series often up to 41.8 µM), without a hit: at the top dose activity change, negative = inhibition, most hits filed as inhibitors; Huh7.5.1 HCVcc-Cre infection, luciferase reporter, 44 h; AID 651820; further: potency means the concentration at half of the fitted maximal effect
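Infectious HCVcc-Cre (~0.5 moi) was added to cells just after compound, with cells seeded 4 h earlier at 1,000 per well. Luciferase activity after 44 h culture reported infection; substrate was incubated 15 min at room temperature before reading.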
FBPA Giardia inh: Giardia lamblia aldolase inhibition; A8B2U2; purified Giardia FBPA; Potency, µM (highest dose often 59.6 µM), for the others: at the top dose activity, negative = inhibition, hits mostly inhibitors; actives 0.71% (n = 290,000); AID 2451; further: potency means the concentration at half of the fitted maximal effect; nearly all actives have a fitted effect of over 55% in size
Target sequence (A8B2U2 whole entry, looked up): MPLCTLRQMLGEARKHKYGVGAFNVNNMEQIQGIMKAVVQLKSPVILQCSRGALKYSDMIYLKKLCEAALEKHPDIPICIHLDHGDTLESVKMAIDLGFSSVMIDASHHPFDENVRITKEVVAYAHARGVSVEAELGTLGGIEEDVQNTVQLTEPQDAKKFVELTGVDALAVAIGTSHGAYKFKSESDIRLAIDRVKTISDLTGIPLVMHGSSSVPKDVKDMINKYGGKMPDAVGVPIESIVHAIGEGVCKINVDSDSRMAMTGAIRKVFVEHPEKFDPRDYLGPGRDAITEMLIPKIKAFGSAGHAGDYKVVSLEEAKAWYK
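Giardia FBPA (40 nM reagent) was preincubated 10 min at RT with compound (up to 57.5 uM final), then substrate plus GAPDH/TPI/NAD/arsenate coupling system with diaphorase/resazurin was added; resorufin fluorescence (525/598 nm) was read after 20 min.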
FMDV antiviral: antivirals against foot and mouth disease virus; FMDV antiviral cell-based qHTS; Potency, µM (doses to about 57.9 µM), without a hit: at the top dose activity change, negative = inhibition, usual class: inhibitors; actives 1.2% (n = 410,000); AID 1159524; calls by dose curve; tested in HEK293T cells; further: read-out not given here; potency means the concentration at half of the fitted maximal effect; nearly all actives have a fitted effect of over 45% in size
HCMV inh: blocks human cytomegalovirus replication | AID 1259415 | actives 4.5% (n = 410,000) | HFF cells, HCMV-luciferase reporter, 72 h; active compounds read low | activity change, negative = inhibition, % at 57.5 µM; in the data active means activity change below about -60%; inconclusive means no clear call, values can overlap the other calls; inactive means above about -39%
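After 16 h attachment at 37C, HFF cells received test compound and HCMV-luciferase (1 PFU/cell); reporter luminescence read 72 h later, data normalized against buffer-only and known inhibitor Salinomycin.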
Lassa entry inh: inhibitors of Lassa virus binding or cell entry; Lassa virus pseudotype entry inhibition, cell reporter; Potency, µM (highest dose often 37.9 µM), without a hit: at the top dose activity change, negative = inhibition, hits mostly inhibitors; actives 1.2% (n = 300,000); calls by dose curve; tested in HEK293 cells; further: potency means the concentration at half of the fitted maximal effect; nearly all actives have a fitted effect of over 50% in size
Starred values were filed as active, the others as inactive; ? = inconclusive; . = not tested or not shown; [ ] = dose if it differs, or a comment. Unless noted, the call rests on the fitted dose curve; in most records, active means well fitted curve in the direction sought with a large enough effect; inconclusive means small, poorly fitted or top-dose-only effect, or another doubt; inactive means no such curve, though single readings can be large; an effect the other way counts as inactive or inconclusive. On the % scale 0 is the no-effect control and ±100 the full control effect.

SMILES	MARV entry inh	HCV inhibitor	FBPA Giardia inh	FMDV antiviral	HCMV inh	Lassa entry inh
COc1ccc2c(c1)CCc1c(C(=O)Nc3c(C)nn(Cc4ccc(Cl)c(Cl)c4)c3C)noc1-2	4%[46.1 µM]	.	.	?	-88*	-1%[46.1 µM]
CS[C@@H]1SC[C@H]2C(=O)N(C)C(C(C)C)C(=O)OC[C@@H](NC(=O)c3cnc4ccccc4n3)C(=O)N[C@@H](C)C(=O)N(C)[C@H]1C(=O)N(C)C(C(C)C)C(=O)OC[C@@H](NC(=O)c1cnc3ccccc3n1)C(=O)N[C@@H](C)C(=O)N2C (stereo partly drawn)	.	.	4%	.	.	.
Cc1noc(C)c1C(=O)N1CCC2(CC1)CN(c1ccccc1)C2	.	.	-17%	-17%	.	.
O=C(Nc1ccc(N2CCOCC2)cc1)c1cc2c(s1)CCCCC2	?	11µM*	-4%	-1%	-25	-22%[46.1 µM]
CCCCCc1ccc(-c2nnc(N)s2)cc1	25%[46.1 µM]	16%	9%	41%	38	0%[46.1 µM]
O=C(Nc1nc2ccc(Cl)cc2s1)C1CC1	.	8.9µM*	.	27%	-23	.
Cc1cc(C)c(OCC(=O)Nc2nc(-c3ccccn3)cs2)c(C)c1	?	4µM*	?	-2%	5	?
Cc1ccc(NC(=O)C(=O)Nc2ccccn2)cc1	1.1µM*	5%	2%	?	-17	2.9µM*
CN(C)c1ccc(C=c2c3ccccc3n3c2c2c([n+]3C)CCCC2)cc1	4.5µM*	?	.	6.3µM*	-99*	7.9µM*
N#Cc1c(N)n(-c2ccc(N)cc2)c2nc3ccccc3nc12	6%[46.1 µM]	3%	-14%	8%	40	12%
Cc1cc(=O)[nH]c(SCC(=O)Nc2ccc3c(c2)CCC3)c1C#N	.	-3%	.	19%	-77*	.
Cc1cccc2c1N(Cc1ccccc1OCCC(C)C)C(=O)C2=O	?	.	.	0%	-93*	?
O=C1C(c2[nH]c3ccc(S(=O)(=O)O)cc3c2O)=Nc2ccc(S(=O)(=O)O)cc21	.	.	18µM*	.	.	.
COC(=O)N1C2=C(c3ccccc3[C@@H]1CC(=O)Nc1ccc(Br)cc1)[C@@H]1C(=O)N(c3ccccc3)C(=O)[C@@H]1[C@H](C)C2	.	.	-1%[12.9 µM]	.	.	.
Cc1cccc(Cn2cnc3c(cnn3-c3ccc(Cl)cc3)c2=O)c1	-21%[46.1 µM]	.	.	-24%	9	?
CCCNC(=O)c1cnc2c(-c3ccc(OCC)c(OCC)c3)c(C)nn2c1-c1ccccc1	.	.	.	?	-7	5%[46.1 µM]
O=C(Nc1nc2c(cc3c4c(cccc42)CC3)s1)c1ccccc1Cl	?	6.3µM*	-9%	16%	?	?
CSCC[C@H](NC(=O)[C@H](Cc1ccccc1)NC(=O)[C@H](Cc1cnc[nH]1)NC(=O)CNC(=O)[C@@H](NC(=O)[C@H](C)NC(=O)[C@H](Cc1c[nH]c2ccccc12)NC(=O)[C@H](CCC(N)=O)NC(=O)[C@@H]1CCCN1C(=O)[C@@H](NC(=O)[C@@H]1CCC(=O)N1)C(C)C)C(C)C)C(N)=O	.	.	-1%	.	.	.
Cc1[nH]c2ccccc2c1/C=N/NC(=S)NCc1ccccc1	-2%	?	-11%	-4%	11	?
CC(=O)c1c(C)[nH]c(C(=O)Nc2cccc(S(=O)(=O)N3CCCCC3)c2)c1C	.	13µM*	.	-3%	-1	.
O=C1C2C(c3ccccc3)CC=CC2C(c2cccc([N+](=O)[O-])c2)N1Cc1ccccc1 (stereo not drawn)	.	.	3%	.	.	.
O=C(CO/N=C/c1ccc(OC(F)F)cc1)NCc1cccs1	?	-11%	5%	0%	-39	-9%
CC1=CC(C)[C@H](/C=N/n2c(=O)[nH]c3c([nH]c4ccc(Br)cc43)c2=O)C(C)C1 (stereo partly drawn)	-25%	9%	-1%	-28%	-74*	?
COc1ccc(N2CCN(c3cc(C)nc4ccc(OC)cc34)CC2)cc1	?	6.3µM*	6%	?	-3	?
CC(=O)N1c2ccc(S(=O)(=O)N3CCC(C(=O)N4CCN(c5cccc(C(F)(F)F)c5)CC4)CC3)cc2CC1C (stereo not drawn)	.	-6%	.	?	-66*	.
SMILES	MARV entry inh	HCV inhibitor	FBPA Giardia inh	FMDV antiviral	HCMV inh	Lassa entry inh
O=C(c1ccc(-c2ccc(Cl)cc2)o1)N1CCN(c2ccc([N+](=O)[O-])cc2Cl)CC1	-1%	?	-10%	-27%	-80*	?
COc1cc(CNc2nc(C)c([N+](=O)[O-])c(C)c2C#N)cc(OC)c1OC	?	6.3µM*	-12%	25µM*	40	?
CCC(C)(C)n1nnnc1CN(Cc1ccc(Cl)cc1)Cc1ccco1	?	?	-16%	?	-64*	-9%
NS(=O)(=O)c1ccc(CCNC(=O)CN2CCN(c3ccc(F)cc3)CC2)cc1	?	?	8%	?	?	?
COc1ccc(C2=C(C)C(=NCCCN3CCN(c4cc(C)ccc4C)CC3)NS2(=O)=O)cc1	-20%[46.1 µM]	.	.	-1%	-91*	-13%[46.1 µM]
O=C1C=C(Nc2ccccc2C(=O)O)c2ccccc2C1=O	.	9%	1.6µM*	-26%	0	.
COc1cc(C)ccc1OCCSc1nnc(-c2ccc(C)cc2)o1	3%[46.1 µM]	.	.	-12%	-8	13%[46.1 µM]
CC(C)(C)c1ccc(OCc2ccc(C(=O)N/N=C3\CC4CC=CC34)cc2)cc1 (stereo not drawn)	0%	?	9%	11%	-68*	-19%
Cc1ccc(S(=O)(=O)N2CCN(C(=O)c3cc(=O)[nH]c4ccccc34)CC2)c(C)c1	?	14µM*	5%	?	-2	?
COc1ccc(N2CCN(S(=O)(=O)c3ccc4c(c3)CC(C)N4C(C)=O)CC2)cc1 (stereo not drawn)	.	.	.	?	-72*	-21%[46.1 µM]
COc1ccccc1CN1CCCC2(CCNCC2)C1	.	.	5%	-4%	.	.
Cc1ccccc1OCC(=O)Nc1nc(-c2ccncc2)cs1	?	?	.	28µM*	-7	-22%
Cc1cccc([N+](=O)[O-])c1NC(=O)CN(Cc1ccccc1)Cc1ccccc1	?	?	-3%	?	-61*	?
CCc1cc(C(=O)NCC2Cc3cc(C)cc(-c4cc(C(C)=O)ccc4F)c3O2)n(C)n1 (stereo not drawn)	.	.	.	-24%	.	.
CC[C@H](C)[C@H](NC(=O)OCc1ccccc1)C(=O)OCC(=O)N1CCN(c2ccc(OC)cc2)CC1	.	13µM*	.	-25%	31	.
Cc1ccc(CNC(=O)c2c(O)nc3ccccn3c2=O)cc1	?	.	.	-9%	-34	.
O=C(O)c1ccccc1C(=O)Nc1ccc(Oc2cccc(C(F)(F)F)c2)nc1	19%[46.1 µM]	-27%	-6%	3.2µM*	35	-29%[46.1 µM]
NC(=O)c1cc[n+](CC2=C(C(=O)O)N3C(=O)[C@@H](NC(=O)[C@@H](c4ccccc4)S(=O)(=O)[O-])[C@H]3SC2)cc1	-11%	.	4%	.	.	?
O=C(Nc1cccc(Cl)c1)Nc1ccc2c(c1)C(=O)OC2	-4%	-7%	8%	5%	?	0%
CCOC(=O)c1c(NC(=O)CSc2nncs2)sc(C)c1-c1ccccc1	?	?	3%	?	-64*	?
COc1ccc(NS(=O)(=O)c2ccc(C)c(C(=O)NC3CCN(Cc4ccccc4)CC3)c2)cc1	?	.	6%	?	?	-22%
COc1cccc(CNC(=O)COC(=O)c2c(C)nn(-c3ccccc3)c2Cl)c1	-20%	0%	.	-21%	33	?
